# Screening data: PubChem, National Center for Advancing Translational Sciences (NCATS)
# TSG101-PTAP inh – blocks PTAP/TSG101 interaction to inhibit HIV-1 budding; Q99816; Fluorescence polarization, FITC-PTAP peptide / Tsg101 binding; Potency, µM (highest dose often 115 µM), inactives show at the top dose activity change, negative = inhibition, usual class: inhibitors; 340,000 tested, under 10 active; active = well fitted inhibition curve with a large enough effect in the main read-out, with a control signal flat, not every such curve was filed as active; inconclusive = small, poorly fitted or top-dose-only effect, or effect the other way, or a change in a side signal; inactive = no such curve, though single readings can be large or run the other way; note: % of control where 0% means no effect
# Target sequence (Q99816 whole entry, looked up): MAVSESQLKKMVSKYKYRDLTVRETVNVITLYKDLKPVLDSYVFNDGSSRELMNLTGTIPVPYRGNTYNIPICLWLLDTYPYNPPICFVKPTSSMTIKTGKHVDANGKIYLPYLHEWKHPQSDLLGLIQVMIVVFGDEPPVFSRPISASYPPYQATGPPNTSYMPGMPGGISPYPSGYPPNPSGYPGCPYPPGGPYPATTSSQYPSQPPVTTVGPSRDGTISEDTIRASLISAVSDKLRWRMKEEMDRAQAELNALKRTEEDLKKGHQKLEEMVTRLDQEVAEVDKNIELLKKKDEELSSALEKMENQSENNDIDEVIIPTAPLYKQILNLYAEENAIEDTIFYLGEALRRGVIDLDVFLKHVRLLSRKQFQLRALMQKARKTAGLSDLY
#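 Steps: Tsg101 binding domain dispensed (10 uM final), compounds pinned in DMSO, FITC-labeled PTAP-motif peptide added (50 nM final); after 20 min binding at room temperature, polarization measured.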
# MCF10A rerep – induces DNA re-replication in MCF 10a normal breast cells | MCF 10A DNA re-replication, Hoechst nuclear intensity, 48 h | Potency, µM (highest dose often 46.1 µM), inactives show at the top dose activity, positive = re-replication, usual class: activators | actives 2.9% (n = 350,000) | AID 624296; note: % of control where 0% means no effect; nearly all actives have a fitted effect of over 50% in size
# PINK1 expr mod – PINK1 expression modulation; actives 0.2% (n = 410,000); Potency, µM (titrated, usually from 76.6 µM), without a hit: top-dose activation (PINK1 increase), hits mostly activators; PINK1 immunofluorescence, high-content cytometry, 24 h; AID 624263; active = well fitted activation curve with a large enough effect; inconclusive = small, poorly fitted or top-dose-only effect; cell line not stated here; note: % of control where 0% means no effect; nearly all actives have a fitted effect of over 65% in size
#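 Stable cell line, 250 cells/well, 12 h attachment; compounds pinned at 5 concentrations, 24 h; CCCP control. Fixed with nuclear dye, primary antibodies 12 h at 10 degrees C, secondary plus cell stain; laser-scanning cytometer read.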
# KB-V1 cytotox – KB-V1 MDR subline cytotoxicity | KB-V1 MDR cells viability, CellTiter-Glo, 72 h | Potency, µM (highest dose often 46.1 µM), usual class: cytotoxic | actives 3.4% (n = 400,000) | AID 1347076; note: % is set by controls: 0 for no effect and ±100 for the full control effect; nearly all actives have a fitted effect of over 60% in size
#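 Luminescent ATP read-out (CellTiter-Glo, 10 min) measures survival of drug-selected KB-V1 MDR cells after 72 h, 37 degrees C compound exposure. Medium: phenol-red-free DMEM, 10% FBS. Values from fitted concentration-response curves.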
# KB-3-1 tox – kills parental KB-3-1 adenocarcinoma cells; KB-3-1 viability, CellTiter-Glo ATP luminescence, 72 h; actives 1.4% (n = 400,000); Potency, µM (top dose mostly 46.1 µM), actives largely listed as cytotoxic; note: % is set by controls: 0 for no effect and ±100 for the full control effect; nearly all actives have a fitted effect of over 60% in size
#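 Cytotoxicity measured as CellTiter-Glo luminescence after 72 h at 37 C. Compound titrations were pinned onto drug-naive KB-3-1 parental adenocarcinoma cells grown in DMEM with 10% FBS, and normalized data fitted to concentration-response curves.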
# SW480 rerep – DNA re-replication induction in SW480 cells; SW480 DNA re-replication, Hoechst DNA content imaging, 48 h; Potency, µM (doses to about 46.1 µM), inactives show top-dose re-replication activation, hits mostly activators; actives 1.8% (n = 340,000); AID 624297; note: % of control where 0% means no effect; nearly all actives have a fitted effect of over 55% in size
#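 SW480 cells exposed to compounds for 48 hr at 37 C, 5% CO2, then Hoechst-stained 40 min. Nuclear DNA content imaged by fluorescence scanning (405 nm excitation, 500-530 nm emission); re-replication scored as increased high-intensity nuclei.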
# The depositor's hits bear a star; i = inactive; ? = inconclusive; nt = not tested or not shown; [ ] = dose if it differs, or a comment. The list is not random: actives were taken first. Their share in the collection is about 6.8%. Unless noted, calls come from the whole dose curve; as a rule, active = well fitted curve in the direction sought with a large enough effect; inconclusive = small, poorly fitted or top-dose-only effect, or another doubt; inactive = no such curve, though single readings can be large; an effect the other way counts as inactive or inconclusive. Potency is the fitted concentration of half-maximal effect.
SMILES,TSG101-PTAP inh,MCF10A rerep,PINK1 expr mod,KB-V1 cytotox,KB-3-1 tox,SW480 rerep
CCCC(=O)Nc1ccc2c(c1)nc(CN1CCN(C(=O)OCC)CC1)n2CC,-7.3%,7.31µM*,5.2%,i,3.26µM*,9.2µM*
O=C(CSc1nc(C2CCCCC2)n(-c2ccccc2)n1)NCC(F)(F)F,-2.8%,18.1%,0.5%,8.2µM*,i,5.6%
O=C(NCCN1C(=O)S/C(=C\c2ccc(Cl)c(Cl)c2)C1=O)c1ccc2c(c1)C(=O)N(Cc1ccncc1)C2=O,-0.9%,16.4µM*,11.7%,i,i,-2.1%
N/C(=N\OC(=O)c1ccc(Cl)cc1)c1nonc1N,-8.4%,-7.7%,7.94µM*,i,i,-6.5%
O=C(NC1CCCC1)c1cnn2c(C(F)(F)F)cc(-c3ccc4c(c3)OCO4)nc12,12.8%,10.6%,8.1%,?,i,1.2%
CSc1nsc(SC)c1NC(=O)OCCc1ccccn1,-3.4%,3.3%,-1.3%,i,i,-6.7%
CCC(c1ccc(O)c(O)c1)C(CC)c1ccc(O)c(O)c1 (stereo not drawn),-3.9%,-12.8%,18.2%,i,i,10.3µM*
CC(=NNc1nc2ccccc2o1)c1cc2ccccc2cn1,-7.3%,?,-6.9%,?,?,13µM*
COc1cccc(CN2CCC3(CCC(CNC(=O)c4ccccc4)O3)CC2)c1 (stereo not drawn),nt,nt,0.5%,nt,nt,nt
Cc1cc(-c2nc3ncccc3o2)ccc1NC(=O)c1ccc([N+](=O)[O-])o1,2.0%,?,-0.2%,i,i,-13.1%
COc1ccc(C(C[N+](=O)[O-])c2c(-c3ccccc3)cc3ccccn23)cc1 (stereo not drawn),0.9%,18.4µM*,6.3%,?,?,?
Cc1ccn2c(=O)cc(CSc3nnc(C)s3)nc2c1,nt,nt,26.6%,nt,nt,nt
Cc1ccc(C)c(N2CCN(C(=O)c3c(C)oc4nc(C)nc(N5CCOCC5)c34)CC2)c1,nt,nt,-2.4%,nt,nt,nt
COCC(=O)N1CCC[C@@]2(CCN(Cc3ccc(C#N)cc3)C2)C1,nt,nt,1.1%,nt,nt,nt
COc1ccc(-c2nc(-c3ccccc3)c(-c3ccc(F)cc3)[nH]2)c(OC)c1C,nt,nt,8.3%,i,i,nt
CCOC(=O)CN(C(=O)COc1nc(-c2ccccc2)cc(C)c1C#N)c1ccccc1C,2.0%,14.1%,0.9%,i,3.66µM*,?
CC1CCN(CC(=O)N2CCCc3c2c(=O)oc2ccc(OCc4ccccc4)cc32)CC1,-1.6%,11.2µM*,?,?,?,?
COc1ccc(-c2nc(NC(=O)c3n[nH]c(=O)c4ccccc34)sc2C)cc1,1.0%,?,1.1%,8.2µM*,?,?
COc1ccc(-n2ncc3c(NC4CCCC4)ncnc32)cc1,nt,nt,0.6%,i,i,nt
CCOc1cc(Br)cc(/C=C2\SC(=Nc3ccccc3)NC2=O)c1O,-0.6%,8.2µM*,-0.3%,?,?,-1.1%
CCC1(C2CCN(Cc3cc4ccccc4o3)CC2)NC(=O)N(CC2COc3ccccc3O2)C1=O (stereo not drawn),nt,nt,-0.2%,nt,nt,nt
Cc1cc(C)cc(NC(=O)c2cc3c(=O)n4ccccc4nc3s2)c1,-4.4%,?,2.5%,i,i,9.2µM*
CC(=O)/C(=N/Nc1ccccc1)Sc1nnc(CCc2ccccc2)n1-c1ccccc1,-0.7%,-9.9%,0.8%,23.1µM*,i,?
CCn1c(=O)c2sccc2n2c(CCC(=O)Nc3cc(C)cc(C)c3)nnc12,nt,nt,3.3%,?,i,nt
Cc1ccc(-c2ccccc2NC(=O)CCl)o1,-3.8%,?,1.1%,i,i,10.9%
SMILES,TSG101-PTAP inh,MCF10A rerep,PINK1 expr mod,KB-V1 cytotox,KB-3-1 tox,SW480 rerep
CN(C)c1ncnc2c1nnn2C1OC(CO)C(O)C1O (stereo not drawn),nt,nt,-1.2%,1.64µM*,i,nt
Cc1ccc(-c2noc(CN(C(=O)Cc3ccccc3)C(C)C)n2)cc1,1.5%,0.2%,-1.9%[38.3 µM],23.1µM*,i,2.6%
CC(C)CC(=O)N1c2nc(C(C)C)nn2C2(CCCCC2)[C@@H]2CCCC[C@@H]21,nt,nt,-0.8%,nt,nt,nt
O=C(c1ccco1)N1CCN(C(=O)N2CCOCC2)CC1,-0.4%,?,nt,i,i,0.164µM*
O=C1c2cccc(O)c2C(=O)c2c(O)cccc21,nt,0.9%,-0.4%,nt,nt,1.9%
COc1ccc(OC)c(NC(=O)CN(C)S(=O)(=O)c2ccc3[nH]c4c(c3c2)CCCC4)c1,nt,nt,-0.1%,i,i,nt
COc1ccc(NC(=O)COc2ccc(N(C)S(=O)(=O)c3ccc(Cl)cc3)cc2)cc1OC,-0.9%,13.7%,0.4%,0.92µM*,20.6µM*,1.3%
COCC(=O)Nc1cc(C(=O)N2CCSCC2)cc2nc(-c3ccccc3)n(C)c12,nt,nt,0.7%,nt,nt,nt
C=CCn1c2ccccc2c2nnc(SCC(=O)NC(C(=O)OC)C(C)C)nc21 (stereo not drawn),-14.1%,-0.3%,-1.2%,8.2µM*,i,-2.5%
Nc1ccc2c(c1)nnn2-c1ccccc1,-7.5%,-6.3%,-0.7%,i,i,5.9%
Cc1cc(O)c2c(c1)OC1(C)CCC3C(C)(C)CCCC34COC2C14 (stereo not drawn),nt,?,nt,nt,nt,2.3%
COc1ccc(C(=O)Nc2ccc3c4c(cccc24)CC3)cc1,-10.9%,8.4%,-0.9%[38.3 µM],13µM*,i,6.7%
CC(=O)Nc1ccc(N=Nc2ccccc2)cc1,-10.7%,-5.8%,16.6%,i,i,?
CCNC(=O)COC(=O)c1cc(C)n(-c2ccccc2)c1C,0.0%,13.1%,-1.1%,i,i,?
Cc1cc(Br)ccc1OCC(=O)N(Cc1nc(-c2ccccc2)no1)C(C)C,-4.1%,18.4µM*,3.5%[38.3 µM],i,?,?
Cc1ccn2c(=O)c(C(=O)NCCc3ccccc3)c(O)nc2c1,nt,nt,1.9%,?,i,nt
CCOC(=O)C(=O)c1c(-c2ccccc2)nc2ccccn12,-3.4%,20.3%,-0.4%,i,i,24.4%
CC(Sc1nnnn1C1CC1)C(=O)N1c2ccccc2NC(=O)C1(C)C (stereo not drawn),-8.6%,0.9%,-0.5%,20.6µM*,i,-5.6%
CCC(=O)c1ccccc1OCCSc1nc(C)cc(=O)[nH]1,nt,21.6%,-6.0%[38.3 µM],14.6µM*,i,-9.0%
